Several values for one entry are separate records, joined by “and”; a condition that tells them apart may be missing. Equal values may be shown once. The panel holds about 83,000 compounds, 20% with a hit somewhere; the sample as a whole holds those more often.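 In brief: 96-well plates, 48 h treatment, single concentration, percent growth endpoint.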 Values without a mark were called inactive. Activity calls are given as the source filed them. Rule for the calls: active = growth percent below 10; inactive = the rest.

This experiment relates to HL-60(TB) leukemia. As to the kind of experiment: NCI-60 one-dose screen, 48 h (100 = growth as untreated, 0 = no growth, -100 = all killed). Particulars: 10 µM unless noted.
With `CN(C)CCCOc1ccc(OCCCN(C)C)c2c1C(=O)c1ccccc1C2=O`, the growth is 5.97% (active).

On to `N#C/C(=C\c1ccc(Br)cc1)n1nnc2cccc(F)c21`, for which the growth was -9.67% (active).

On to `O=C(Nc1ccc(I)cc1F)c1cc(Cl)ccc1O`, for which the growth was -44.3% (active).

For the compound `Nc1n[nH]c2ccc([C@H]3[C@@H]4C5CCC(C5)[C@@H]4c4c(ccc5[nH]ncc45)N3S(=O)(=O)C3CC3)cc12` (some centres undefined), the growth is -19.6% (active).

Take `Cc1ccc2sc3c(NCCCNCCO)nc4ccccc4c3c(=O)c2c1`: the growth was -0.607% (active).

With `COc1ccc(S(=O)(=O)Nc2ccc(OCc3nnc(-c4ccc(Cl)cc4)o3)c(F)c2)cc1`, the growth is 51.2%.

For `N=C(N)N1CCc2ccccc2C1`, the growth was 93.6% and 109%.

Consider `COc1ccc(-c2nc(N/N=C/c3c[nH]c4ccccc34)nc(N3CCOCC3)c2C#N)cc1`, for which the growth is 47.9%.

On to `CCOc1ccc(/C=N/N=C(N)N)cc1OCC`, for which the growth was 64.5%.

In the case of `Cc1c2ccccc2c(C)c2c1ccc1ccccc12`, the growth was 69.9%.

Take `Nc1cc(N)c2cccnc2c1O`: the growth is 59.6%.

Regarding `O=Nc1c(O)ccc2ccccc12.O=Nc1c(O)ccc2ccccc12.O=Nc1c([O-])ccc2ccccc12.[Fe+3]`, the growth is 105%.

For `O=C(CSC1CCc2ccccc21)N/N=C/c1ccccc1O` (centres undefined), the growth is -12% (active).

As to `CCCCCCCCCCCCCCCCCCNC(=S)N/N=C/c1ccc(OC)c(OC)c1`, the growth is 73.6%.

Regarding `C#CCC(C(=O)OCC)C(=O)OCC`, the growth is 101%.

Consider `Cc1c(Cl)cccc1NC(=O)c1sc2nc3c(cc2c1N)CCCCC3`, for which the growth is -24.9% (active).

With `O=C1Nc2ccc(Cl)cc2C12Nc1cc(Cl)ccc1S2` (centres undefined), the growth is 42.6%.

On to `CC1=NN(c2nc(SCC(=O)Nc3nc4ccc(C)cc4s3)nc(-c3ccccc3)c2C#N)C(=O)C1`, for which the growth is 111%.

In the case of `COc1cc(-c2csc(NC(=O)c3cc(-n4cnc(C)c4)cc(C(F)(F)F)c3)n2)cc(OC)c1OC`, the growth is 61%.

Turning to `CCOc1cc(CCNS(=O)(=O)c2ccc(C)cc2)c(C(C)=O)cc1OCC`, the growth was 46.5% [100 µM].

Regarding `Cc1ccc(NC(=O)Nc2ccc(Nc3ncnc4sc5c(c34)CCOC5)cc2)cc1Cl`, the growth was 108%.

For `COCCN(C(=O)c1ccc(F)cc1F)c1c(N)n(Cc2ccccc2)c(=O)[nH]c1=O`, the growth was 132%.

Consider `Nc1nc(-c2cc3ccccc3o2)cc(=O)c(=O)[nH]1`, for which the growth is 107%.

As for `CC(=O)Oc1ccc(C(c2ccc(OC(C)=O)cc2)c2ccccn2)cc1`, the growth is 102%.

For `CCOC(=O)C(=Cc1cccc(Br)c1)C(=O)OCC`, the growth was -6.91% (active).

Turning to `CCCCCCCCCCCC(=O)NCCCN(C)C`, the growth is 83.7%.

For `O=C(Cn1c(=O)sc2ccccc21)NNS(=O)(=O)c1ccccc1[N+](=O)[O-]`, the growth was 94.9%.

Regarding `CCCCCCCCn1ccc2cc(NC(=O)Cn3cc(CN4CCCC4)nn3)ccc21`, the growth was 13.8%.

`COc1cc(-c2nc(-c3ccc(-c4nc5ccc(F)cc5[nH]4)cc3)no2)cc(OC)c1OC`: the growth was 13.4%.

Consider `Fc1ccc(N/N=C/c2ccc(-n3cccn3)cc2)cc1`, for which the growth is 118%.

On to `Cc1ccc(Cn2c(N3CCC(C(=O)NCc4cccs4)CC3)nc3ccccc32)cc1`, for which the growth was -14.4% (active).

Turning to `O=C1C(SCCO)=C(SCCO)C(=O)N1c1ccc(-c2ccccc2)cc1`, the growth is -44.2% (active).

As to `CS(=O)(=O)Nc1cc(-c2ccc3ncnc(Nc4ccc5c(cnn5Cc5cccc(F)c5)c4)c3c2)cnc1Cl`, the growth was -23.9% (active).

For the compound `CCCC1=NNC(=O)C1`, the growth is 95.6%.

As to `Nc1ccccc1SC1CC(=O)N(c2cccc3ccccc23)C1=O` (centres undefined), the growth was 97%.

Turning to `O=S(=O)(O)c1ccc(Cl)c(Cl)c1`, the growth was 106%.

In the case of `COc1cc(/C=C/C(=O)Nc2cccnc2Nc2cc(OC)c(OC)c(OC)c2)cc(OC)c1OC`, the growth is 89.1%.

For the compound `CC(=O)N1C(=S)NC(=O)C1Cn1c(-c2ccccc2)nc2ccccc21` (centres undefined), the growth is 98.9%.

With `O=C(OCC1CC2(Cl)C(Cl)=C(Cl)C1(Cl)C2(Cl)Cl)C1C(C(=O)OCC2CC3(Cl)C(Cl)=C(Cl)C2(Cl)C3(Cl)Cl)C2(Cl)C(Cl)=C(Cl)C1(Cl)C2(Cl)Cl` (centres undefined), the growth was 89.3%.

The values are drawn from PubChem BioAssay (NCI).
